In PubChem BioAssay (NCATS):
Results filed as inconclusive are left out. The source made the active and inactive calls. Unless noted, calls come from the whole dose curve.

How the values were obtained:
[1] = qHTS for Inhibitors of the Functional Ribonucleoprotein Complex (vRNP) of Lassa (LASV) Arenavirus: LASV Primary Screen - GLuc reporter signal (AID 1347082; calls by dose curve; tested in HEK293 reporter line; note: nearly all actives have a fitted effect of over 60% in size); details: LASV minigenome vRNP, Gaussia luciferase reporter; series mostly up to 57.5 µM
[2] = qHTS for Inhibitors of the Functional Ribonucleoprotein Complex (vRNP) of Lassa (LASV) Arenavirus: Viability assay - alamar blue signal for LASV Primary Screen (AID 1347083; calls by dose curve; tested in HEK293 reporter line; note: nearly all actives have a fitted effect of over 80% in size); details: cell viability, alamar blue fluorescence (LASV minigenome counter-screen); series mostly up to 57.5 µM
[3] = qHTS for Inhibitors of the Functional Ribonucleoprotein Complex (vRNP) of Lymphocytic Choriomeningitis Arenaviruses (LCMV): Viability assay - alamar blue signal for LCMV Primary Screen (AID 1347085; calls by dose curve; tested in HEK293 reporter line; note: nearly all actives have a fitted effect of over 80% in size); details: alamar blue viability counter-screen, LCMV vRNP screen cells; series mostly up to 57.5 µM
[4] = biological target: Nucleoprotein (Lymphocytic choriomeningitis virus (strain Armstrong)) (UniProt P09992); assay: qHTS for Inhibitors of the Functional Ribonucleoprotein Complex (vRNP) of Lymphocytic Choriomeningitis Arenaviruses (LCMV): LCMV Primary Screen - GLuc reporter signal (AID 1347086); details: LCMV minigenome vRNP cell assay, Gaussia luciferase reporter; series mostly up to 57.5 µM; note: nearly all actives have a fitted effect of over 70% in size
Sequence of Nucleoprotein (Lymphocytic choriomeningitis virus (strain Armstrong)) (P09992 whole entry, looked up): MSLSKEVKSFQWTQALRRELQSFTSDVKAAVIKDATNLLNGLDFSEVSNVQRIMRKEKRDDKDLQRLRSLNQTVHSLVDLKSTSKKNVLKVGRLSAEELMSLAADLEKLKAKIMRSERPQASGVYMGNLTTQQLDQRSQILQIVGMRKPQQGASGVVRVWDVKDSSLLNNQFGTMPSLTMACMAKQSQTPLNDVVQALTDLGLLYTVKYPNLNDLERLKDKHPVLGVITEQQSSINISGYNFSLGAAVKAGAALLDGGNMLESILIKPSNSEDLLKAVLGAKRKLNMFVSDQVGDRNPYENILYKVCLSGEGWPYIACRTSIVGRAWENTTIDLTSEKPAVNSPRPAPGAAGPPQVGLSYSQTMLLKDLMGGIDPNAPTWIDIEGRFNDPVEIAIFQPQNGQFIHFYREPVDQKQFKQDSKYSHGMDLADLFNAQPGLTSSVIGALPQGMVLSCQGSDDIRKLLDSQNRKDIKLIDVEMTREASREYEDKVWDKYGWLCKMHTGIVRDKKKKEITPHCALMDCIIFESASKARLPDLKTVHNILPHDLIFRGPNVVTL

Measured: Potency

C[N+](C)(CCOc1ccccc1)Cc1cccs1
inactive: all assays above

CCC(C)(CN(C)C)OC(=O)c1ccccc1 (stereo not drawn)
inactive: all assays above

Cc1cnc(NS(=O)(=O)c2ccc(N)cc2)nc1
inactive: all assays above

CO[C@@]1(NC(=O)Cc2cccs2)C(=O)N2C(C(=O)O)=C(COC(N)=O)CS[C@@H]21
inactive: all assays above

Nc1ccc(C(=O)OCC(O)CO)cc1 (stereo not drawn)
inactive: all assays above

CS(=O)(=O)c1ccc([C@@H](O)[C@@H](CO)NC(=O)C(Cl)Cl)cc1
inactive: all assays above

Nc1ccc(S(=O)(=O)Nc2ccnn2-c2ccccc2)cc1
inactive: all assays above

CCOc1ccc(NS(=O)(=O)c2ccc(N)cc2)nn1
inactive: all assays above

CC[N+](C)(CC)CCOC(=O)C1c2ccccc2Oc2ccccc21
inactive: all assays above

COc1cc2c3cc1Oc1cc(ccc1O)C[C@@H]1c4c(cc(OC)c(O)c4Oc4ccc(cc4)C[C@@H]3N(C)CC2)CC[N+]1(C)C
inactive: all assays above

CC(=O)NCc1c(I)c(NC(C)=O)c(I)c(C(=O)O)c1I
inactive: all assays above

CC1(C)S[C@@H]2[C@H](NC(=O)C(c3ccccc3)S(=O)(=O)O)C(=O)N2[C@H]1C(=O)O (stereo partly drawn)
inactive: all assays above

N[C@@H](COP(=O)(O)O)C(=O)O
inactive: all assays above

COc1ccc(S(=O)(=O)Nc2nnc(CC(C)C)s2)cc1
inactive: all assays above

O=C1[C@@H]2[C@H]3CC[C@H](C3)[C@@H]2C(=O)N1CCCCN1CCN(c2ncccn2)CC1
inactive: all assays above

O=C(O)C(S)C(S)C(=O)O (stereo not drawn)
inactive: all assays above

CCn1cc(C(=O)O)c(=O)c2cnc(N3CCNCC3)nc21
inactive: all assays above

CC(=O)Nc1c(I)cc(I)c(C(=O)O)c1I
inactive: all assays above

CNC[C@H](O)[C@@H](O)[C@H](O)[C@H](O)CO
inactive: all assays above

CC(C)c1ccc2oc3nc(N)c(C(=O)O)cc3c(=O)c2c1
inactive: all assays above

O=[N+]([O-])c1ccc(/C=N\O)o1
inactive: all assays above

CCCCCCCC/C=C/C(=O)O
inactive: all assays above

CN(C)CCOC(=O)C(c1ccccc1)C1(O)CCCC1 (stereo not drawn)
inactive: all assays above

N[C@@H](CCC(=O)N[C@@H](CS)C(=O)NCC(=O)O)C(=O)O
inactive: all assays above

CC(CN(C)C)C(C)(O)Cc1ccc(Cl)cc1 (stereo not drawn)
inactive: all assays above

c1ccc2c(c1)CCCC2C1=NCCN1 (stereo not drawn)
inactive: all assays above

Cc1ccc(O)c2ncccc12
inactive: all assays above

CC(=O)Nc1ccc(/C=N/NC(N)=S)cc1
inactive: all assays above

CC(O)C(=O)O (stereo not drawn)
inactive: all assays above

CC(C)(C)NCC(O)COc1ccccc1OCC1CCCO1 (stereo not drawn)
inactive: all assays above

O=C1c2c(O)cccc2Cc2cccc(O)c21
inactive: all assays above

CC(C)(Oc1ccc(Cl)cc1)C(=O)O
inactive: all assays above

CC(C)(C)NCC(O)c1cc(O)cc(O)c1 (stereo not drawn)
inactive: all assays above

Cn1c(=O)c2c(ncn2CCO)n(C)c1=O
inactive: all assays above

CC(C)CN(C[C@@H](O)[C@H](Cc1ccccc1)NC(=O)O[C@H]1CO[C@H]2OCC[C@H]21)S(=O)(=O)c1ccc(N)cc1
inactive: all assays above

CC(C)(Sc1cc(C(C)(C)C)c(O)c(C(C)(C)C)c1)Sc1cc(C(C)(C)C)c(O)c(C(C)(C)C)c1
inactive: all assays above

O=S(=O)(O)CCS
inactive: all assays above

Cc1cc(=O)c2c(O)c3c(O)cc(=O)c4c3c3c(cc(O)c1c23)C(C)(C)C=4O
inactive: all assays above

COc1cc(/C=C/C(=O)O[C@H]2CC[C@]34C[C@]35CC[C@]3(C)[C@@H]([C@H](C)CCC=C(C)C)CC[C@@]3(C)[C@@H]5CC[C@H]4C2(C)C)ccc1O
inactive: all assays above

Cc1cc(O)cc2c1O[C@](C)(CCC[C@H](C)CCC[C@H](C)CCCC(C)C)CC2
inactive: all assays above

O=c1cc(O)c(Cl)c[nH]1
inactive: all assays above

CC(=O)CC/C=C(\C)CC/C=C(\C)CC/C=C(\C)CCC=C(C)C
inactive: all assays above

O=c1[nH]cnc2nc[nH]c12
inactive: all assays above

NC(=O)CC[C@@H]1NC(=O)[C@H](Cc2ccccc2)NC(=O)[C@H](Cc2ccc(O)cc2)NC(=O)CCSSC[C@@H](C(=O)N2CCC[C@H]2C(=O)N[C@@H](CCCN=C(N)N)C(=O)NCC(N)=O)NC(=O)[C@H](CC(N)=O)NC1=O
inactive: all assays above

CCN(Cc1ccncc1)C(=O)C(CO)c1ccccc1 (stereo not drawn)
inactive: all assays above

C[C@@H](O)[C@H]1C(=O)N2C(C(=O)O)=C(SCCN=CN)C[C@H]12
inactive: all assays above

CNC[C@H](O)c1cccc(O)c1
inactive: all assays above

CCCCN(CCCC)CCCOC(=O)c1ccc(N)cc1
inactive: all assays above

COC(=O)/C=C\C(=O)OC
inactive: all assays above

Cc1c(C(=O)O)c(O)cc2c1C(=O)c1c(O)c([C@@H]3O[C@H](CO)[C@@H](O)[C@H](O)[C@H]3O)c(O)c(O)c1C2=O
inactive: all assays above

CC(NN)c1ccccc1 (stereo not drawn)
inactive: all assays above

O=C(CCN1CCC(c2ccccc2)C1)c1ccc2c(c1)OCCO2 (stereo not drawn)
inactive: all assays above

Cc1ccc(C(=O)C(C)CN2CCCCC2)cc1 (stereo not drawn)
inactive: all assays above

O=C(NCCO[N+](=O)[O-])c1cccnc1
inactive: all assays above

Cc1cc2c(cc1S(N)(=O)=O)S(=O)(=O)CCC2
inactive: all assays above

CCCCOCCOC(=O)c1cccnc1
inactive: all assays above

COCCCN1CCC(NC(=O)c2cc(Cl)c(N)c3c2OCC3)CC1
inactive: all assays above

CCCCCCCCCCCCOCCO
inactive: all assays above

CCOC(=O)c1ccc(O)cc1
inactive: all assays above

O=C(O)Cc1sc(-c2ccccc2)nc1-c1ccc(Cl)cc1
inactive: all assays above

O=S(=O)(O)c1cc(I)c(O)c2ncccc12
inactive: all assays above

Cc1nc2c([nH]1)c(=O)n(C)c(=O)n2Cc1ccco1
inactive: all assays above

N#CSCC(=O)O
inactive: all assays above

CC(=O)NS(=O)(=O)c1ccc(N)cc1
inactive: all assays above

O=c1[nH]c(=O)n([C@H]2C[C@H](O)[C@@H](CO)O2)cc1I
inactive: all assays above

CC(=O)Oc1cc(C(C)C)c(OCCN(C)C)cc1C
inactive: all assays above

CC(C(=O)O)c1cccc(Oc2ccccc2)c1 (stereo not drawn)
inactive: all assays above

Cc1onc(-c2ccccc2)c1-c1ccc(S(N)(=O)=O)cc1
inactive: all assays above

O=c1cc[nH]c(=S)[nH]1
inactive: all assays above

CCCNC(C)C(=O)Nc1c(C)csc1C(=O)OC (stereo not drawn)
inactive: all assays above

CCOC(N)=O
inactive: all assays above

CN1CCN2c3ncccc3Cc3ccccc3C2C1 (stereo not drawn)
inactive: all assays above
